Outcome and AC50 data for 3 compounds are collected here from PubChem BioAssay (EPA / NIEHS).

One may read the AC50 as the concentration at which the activity in the assay is half-maximal.

Structures are written as SMILES. Calls of active or inactive are those of the source. How the source made its calls: active means hit-call score of the fitted dose curve at least 0.9, where 1 is the maximum; inactive means score below 0.9.

Conditions in all cases: mRNA level, 48 h; actives raise or lower the signal
Read-out in test [1]: Bcl-2 (BID) gene, BID (gene 637)
Nature of the test: LTEA_HepaRG_BID: Life Technologies and Expression Analysis (LTEA) Assay for Bcl-2 (BID) gene using HepaRG (AID 2283476). In outline: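 Gene expression by qRT-PCR in HepaRG cells after 48 h exposure, duplicate wells, eight half-log concentrations topping at 100 uM in 0.5% DMSO. Normalized to ACTB, GAPDH, POLR2A; bidirectional fitting relative to DMSO.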

Read-out in test [2]: Caspase-3 (Homo sapiens) (UniProt P42574)
Nature of the test: LTEA_HepaRG_CASP3: Life Technologies and Expression Analysis (LTEA) Assay for cysteine-aspartic acid protease (CASP3) using HepaRG (AID 2283477). In outline:
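In HepaRG liver cells dosed for 48 h at up to 100 uM (eight-point, duplicate), CASP3 expression changes are scored by qRT-PCR. Activity is fitted in both directions with 0.5% DMSO as baseline.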

Read-out in test [3]: Cytochrome P450 (CYP24A1), CYP24A1 (gene 1591)
Nature of the test: LTEA_HepaRG_CYP24A1: Life Technologies and Expression Analysis (LTEA) Assay for Cytochrome P450 (CYP24A1) using HepaRG (AID 2283478). The method, boiled down:
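Human liver HepaRG cultures receive each chemical for 48 h across an eight-point half-log series topping at 100 uM in 0.5% DMSO. Induction or suppression of CYP24A1 mRNA is scored relative to vehicle after housekeeping-gene normalization.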

Read-out in test [4]: Cytochrome P450 (CYP1A2), CYP1A2 (gene 1544)
Kind of test: LTEA_HepaRG_CYP1A2: Life Technologies and Expression Analysis (LTEA) Assay for Cytochrome P450 (CYP1A2) using HepaRG (AID 2283479). In outline: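 Assesses CYP1A2 mRNA in human HepaRG liver cells after 48 h chemical exposure at up to 100 uM. Values come from qRT-PCR with bidirectional curve fitting relative to DMSO.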

Read-out in test [5]: cysteine-aspartic acid protease (CASP8), CASP8 (gene 841)
Nature of the test: LTEA_HepaRG_CASP8: Life Technologies and Expression Analysis (LTEA) Assay for cysteine-aspartic acid protease (CASP8) using HepaRG (AID 2283480). In outline:
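Differentiated HepaRG cells in serum-free induction medium, 48 h exposure, eight-point half-log series from 100 uM in 0.5% DMSO, duplicates. CASP8 mRNA by qRT-PCR, normalized to ACTB, GAPDH, POLR2A; bidirectional fit versus DMSO.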

Read-out in test [6]: Cytochrome P450 (CYP2B6), CYP2B6 (gene 1555)
Nature of the test: LTEA_HepaRG_CYP2B6: Life Technologies and Expression Analysis (LTEA) Assay for Cytochrome P450 (CYP2B6) using HepaRG (AID 2283481). In outline:
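Using 48 h treatment of HepaRG cells in serum-free induction medium, concentrations spanned half-log steps from 100 uM in 0.5% DMSO vehicle. CYP2B6 mRNA induction or loss is scored by qRT-PCR against DMSO.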

Read-out in test [7]: Cytochrome P450 2C19 (Homo sapiens) (UniProt P33261)
Kind of test: LTEA_HepaRG_CYP2C19: Life Technologies and Expression Analysis (LTEA) Assay for CYP2C19 using HepaRG (AID 2283482). The method, boiled down:
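Human HepaRG liver cells received test chemicals for 48 h (highest 100 uM, half-log dilutions in 0.5% DMSO). CYP2C19 mRNA induction or loss is read by multiplexed qRT-PCR and fitted in both directions versus vehicle.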

Read-out in test [8]: CYP2C8 (gene 1558)
Kind of test: LTEA_HepaRG_CYP2C8: Life Technologies and Expression Analysis (LTEA) Assay for CYP2C8 using HepaRG (AID 2283483). In outline:
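Differentiated HepaRG cells in serum-free induction medium exposed 48 h in duplicate to 8 half-log concentrations from 100 uM in 0.5% DMSO. CYP2C8 mRNA by qRT-PCR normalized to ACTB, GAPDH, POLR2A; bidirectional fit versus DMSO.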

Read-out in test [9]: CYP2C9 (gene 1559)
Nature of the test: LTEA_HepaRG_CYP2C9: Life Technologies and Expression Analysis (LTEA) Assay for CYP2C9 using HepaRG (AID 2283484). The method, boiled down:
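Differentiated human HepaRG cells in serum-free induction medium were exposed 48 h to chemicals in 8-point half-log series from 100 uM (0.5% DMSO), in duplicate. CYP2C9 mRNA was measured by qRT-PCR, normalized to ACTB/GAPDH/POLR2A, with bidirectional fitting versus DMSO.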

Read-out in test [10]: CYP2E1 (gene 1571)
Nature of the test: LTEA_HepaRG_CYP2E1: Life Technologies and Expression Analysis (LTEA) Assay for CYP2E1 using HepaRG (AID 2283485). The method, boiled down: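 HepaRG cells, plated 48 h, then exposed 48 h in serum-free induction medium to eight half-log concentrations from 100 uM in 0.5% DMSO, duplicate. CYP2E1 mRNA by qRT-PCR, normalized to ACTB/GAPDH/POLR2A; bidirectional fit versus DMSO.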

Read-out in test [11]: CYP4A11 (gene 1579)
Kind of test: LTEA_HepaRG_CYP4A11: Life Technologies and Expression Analysis (LTEA) Assay for CYP4A11 using HepaRG (AID 2283486). In outline:
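Readout is CYP4A11 mRNA induction or suppression (qRT-PCR, ACTB/GAPDH/POLR2A normalization) in human HepaRG cells after 48 h chemical treatment, concentrations to 100 uM in 0.5% DMSO, fitted bidirectionally against vehicle.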

Read-out in test [12]: Cytochrome P450 3A4 (Homo sapiens) (UniProt P08684)
Nature of the test: LTEA_HepaRG_CYP3A4: Life Technologies and Expression Analysis (LTEA) Assay for CYP3A4 using HepaRG (AID 2283487). In outline: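 In a human hepatic line (HepaRG), duplicate wells were treated 48 h with up to 100 uM chemical in half-log dilutions. Endpoint: CYP3A4 mRNA induction or loss relative to 0.5% DMSO vehicle, by qRT-PCR.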

Read-out in test [13]: DNA damage-inducible transcript 3 (DDIT3), DDIT3 (gene 1649)
Kind of test: LTEA_HepaRG_DDIT3: Life Technologies and Expression Analysis (LTEA) Assay for DNA damage-inducible transcript 3 (DDIT3) using HepaRG (AID 2283488). The method, boiled down:
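HepaRG cells, 48 h after plating, exposed 48 h in serum-free induction medium to 8 half-log concentrations up to 100 uM in 0.5% DMSO, in duplicate. DDIT3 mRNA measured by TaqMan qRT-PCR, normalized to ACTB, GAPDH and POLR2A. Fitted bidirectionally against DMSO.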

Read-out in test [14]: Pro-epidermal growth factor (Homo sapiens) (UniProt P01133)
Nature of the test: LTEA_HepaRG_EGF: Life Technologies and Expression Analysis (LTEA) Assay for Epidermal growth factor (EGF) using HepaRG (AID 2283489). The method, boiled down: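 EGF expression changes in human HepaRG cells are scored by bidirectional fitting relative to 0.5% DMSO controls. Chemicals are tested at eight half-log concentrations up to 100 uM for 48 h in serum-free induction medium.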

Read-out in test [15]: Early growth response protein 1 (EGR1) transcription factor, EGR1 (gene 1958)
Kind of test: LTEA_HepaRG_EGR1: Life Technologies and Expression Analysis (LTEA) Assay for Early growth response protein 1 (EGR1) transcription factor using HepaRG (AID 2283490). In outline: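 Differentiated HepaRG cells in serum-free induction medium exposed 48 hours, duplicate, to 8 half-log concentrations up to 100 uM in 0.5% DMSO. EGR1 mRNA measured by TaqMan qRT-PCR, normalized to ACTB, GAPDH, POLR2A; bidirectional fit versus DMSO.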

Read-out in test [16]: Ezrin (EZR), EZR (gene 7430)
Kind of test: LTEA_HepaRG_EZR: Life Technologies and Expression Analysis (LTEA) Assay for Ezrin (EZR) using HepaRG (AID 2283491). The method, boiled down: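 Gain or loss of EZR mRNA is scored relative to 0.5% DMSO in human HepaRG cultures treated 48 h with test chemicals in duplicate, eight half-log concentrations from 100 uM.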

Read-out in test [17]: CYP3A5 (gene 1577)
Kind of test: LTEA_HepaRG_CYP3A5: Life Technologies and Expression Analysis (LTEA) Assay for CYP3A5 using HepaRG (AID 2283493). In outline: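 HepaRG cells, plated 48 h then in serum-free induction medium, dosed in duplicate for 48 h with eight half-log concentrations up to 100 uM in 0.5% DMSO. Gene mRNA by Fluidigm TaqMan qRT-PCR, normalized to ACTB, GAPDH, POLR2A.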

Read-out in test [18]: Fatty Acid-Binding Protein 1 (FABP1), FABP1 (gene 2168)
Nature of the test: LTEA_HepaRG_FABP1: Life Technologies and Expression Analysis (LTEA) Assay for Fatty Acid-Binding Protein 1 (FABP1) using HepaRG (AID 2283494). In outline:
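Differentiated human HepaRG cells exposed 48 h in serum-free induction medium to eight half-log concentrations up to 100 uM (0.5% DMSO), duplicate. FABP1 mRNA by qRT-PCR, normalised to ACTB, GAPDH, POLR2A; bidirectional fitting against DMSO.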

Read-out in test [19]: Cytochrome P450 4A22 (Homo sapiens) (UniProt Q5TCH4)
Nature of the test: LTEA_HepaRG_CYP4A22: Life Technologies and Expression Analysis (LTEA) Assay for Cytochrome P450 4A22 (CYP4A22) using HepaRG (AID 2283495). The method, boiled down: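 Cryopreserved HepaRG cells, plated and cultured 48 h, then switched to serum-free induction medium and treated 48 h (duplicates, up to 100 uM, half-log steps, 0.5% DMSO). Expression change of CYP4A22 was fitted bidirectionally against vehicle.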

Read-out in test [20]: Cytochrome P450 3A7 (Homo sapiens) (UniProt P24462)
Kind of test: LTEA_HepaRG_CYP3A7: Life Technologies and Expression Analysis (LTEA) Assay for CYP3A7 using HepaRG (AID 2283492). In outline: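 Cells were thawed, plated, cultured 48 h, then treated for a further 48 h with chemicals (eight-point half-log series from 100 uM, 0.5% DMSO). RNA was isolated and CYP3A7 expression quantified by qRT-PCR normalised to ACTB, GAPDH and POLR2A.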

Cytochrome P450 3A4 (Homo sapiens), sequence (P08684 whole entry, looked up): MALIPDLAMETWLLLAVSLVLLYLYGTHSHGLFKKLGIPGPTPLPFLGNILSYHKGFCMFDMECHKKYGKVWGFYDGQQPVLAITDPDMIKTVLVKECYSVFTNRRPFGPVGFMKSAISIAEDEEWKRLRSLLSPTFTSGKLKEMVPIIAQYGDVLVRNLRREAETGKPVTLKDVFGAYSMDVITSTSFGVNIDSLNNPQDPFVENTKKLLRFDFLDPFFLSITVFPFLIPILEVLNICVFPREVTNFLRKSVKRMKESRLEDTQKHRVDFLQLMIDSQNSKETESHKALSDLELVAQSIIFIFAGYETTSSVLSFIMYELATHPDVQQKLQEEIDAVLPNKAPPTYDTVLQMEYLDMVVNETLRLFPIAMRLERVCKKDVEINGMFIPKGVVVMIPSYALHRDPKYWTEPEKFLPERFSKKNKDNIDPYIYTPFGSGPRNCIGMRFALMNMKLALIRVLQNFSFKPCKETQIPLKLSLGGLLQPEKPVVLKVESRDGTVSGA
Caspase-3 (Homo sapiens), sequence (P42574 whole entry, looked up): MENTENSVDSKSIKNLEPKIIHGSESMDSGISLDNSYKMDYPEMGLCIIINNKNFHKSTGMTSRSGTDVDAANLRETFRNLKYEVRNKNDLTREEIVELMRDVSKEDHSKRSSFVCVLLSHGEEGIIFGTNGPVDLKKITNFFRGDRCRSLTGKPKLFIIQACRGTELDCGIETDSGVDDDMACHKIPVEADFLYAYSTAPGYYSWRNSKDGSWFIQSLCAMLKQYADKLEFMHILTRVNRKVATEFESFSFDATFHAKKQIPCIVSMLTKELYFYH
Cytochrome P450 2C19 (Homo sapiens), sequence (P33261 whole entry, looked up): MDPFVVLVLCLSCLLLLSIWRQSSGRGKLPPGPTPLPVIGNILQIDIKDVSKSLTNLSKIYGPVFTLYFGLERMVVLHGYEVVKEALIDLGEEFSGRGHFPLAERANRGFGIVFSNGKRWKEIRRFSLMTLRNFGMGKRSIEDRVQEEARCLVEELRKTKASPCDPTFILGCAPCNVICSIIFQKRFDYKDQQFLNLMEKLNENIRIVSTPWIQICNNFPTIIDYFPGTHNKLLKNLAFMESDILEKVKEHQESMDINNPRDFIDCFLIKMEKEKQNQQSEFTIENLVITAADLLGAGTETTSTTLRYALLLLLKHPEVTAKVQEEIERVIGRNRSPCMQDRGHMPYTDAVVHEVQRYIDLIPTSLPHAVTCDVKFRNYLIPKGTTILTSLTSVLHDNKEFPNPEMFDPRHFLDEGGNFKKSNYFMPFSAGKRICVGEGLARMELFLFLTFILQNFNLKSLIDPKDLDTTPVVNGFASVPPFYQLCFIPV
Cytochrome P450 3A7 (Homo sapiens), sequence (P24462 whole entry, looked up): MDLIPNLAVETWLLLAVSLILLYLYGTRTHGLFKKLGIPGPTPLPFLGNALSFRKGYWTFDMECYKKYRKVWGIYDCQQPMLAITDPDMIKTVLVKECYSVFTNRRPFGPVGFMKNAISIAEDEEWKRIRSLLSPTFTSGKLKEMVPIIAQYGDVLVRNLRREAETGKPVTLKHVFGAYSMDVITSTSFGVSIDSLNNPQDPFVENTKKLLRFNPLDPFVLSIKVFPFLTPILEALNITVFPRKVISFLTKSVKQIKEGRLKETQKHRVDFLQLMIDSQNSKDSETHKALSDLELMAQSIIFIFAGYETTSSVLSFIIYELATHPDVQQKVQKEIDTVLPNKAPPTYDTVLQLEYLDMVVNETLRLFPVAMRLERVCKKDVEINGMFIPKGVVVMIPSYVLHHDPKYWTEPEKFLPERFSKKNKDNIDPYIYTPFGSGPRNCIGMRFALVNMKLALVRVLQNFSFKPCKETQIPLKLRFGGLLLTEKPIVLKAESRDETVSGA

For the compound `COc1cc(OC)nc(NC(=O)NS(=O)(=O)c2ncccc2OCC(F)(F)F)n1`, the call in test [1], in test [2], in [3], in test [4], in test [5] and in test [8] was inactive. For the same compound, the compound was classed as inactive in test [10], in [11], in [13], in [14], in [15] and in test [17]. Besides, the result in test [18] was inactive. Also, the concentration at half-maximal activity (AC50) in test [6] is 23.8 µM (active); in test [7], 16.3 µM (active); in [9], 6.59 µM (active); in test [12], 13.3 µM (active); in test [16] it was 0.239 µM (active); in test [19] it was 0.628 µM (active).

On to `CN=C=S`, for which the result in [1], in test [2], in [3], in [4], in test [5] and in [6] was inactive. Besides, the outcome in [7], in [8], in test [9], in test [10], in test [11] and in test [12] was inactive. The result in test [13], in [14], in [16], in test [17], in test [18] and in test [19] was inactive.

Turning to `CCCN(CC)CC1COC2(CCC(C(C)(C)C)CC2)O1` (stereo unspecified), the outcome in test [1], in test [2], in [3], in test [4], in [5] and in test [7] was inactive. Besides, the call in test [8], in [9], in test [10], in test [11], in test [12] and in test [13] was inactive. For the same compound, the result in test [14], in [16], in [20], in test [17], in test [18] and in test [19] was inactive. Also, the half-maximal activity concentration (AC50) in test [6] was 50 µM (active).
